Experimental data from the supplement of paper PMC9262897, “Low-cost anti-mycobacterial drug discovery using engineered E. coli” (Nature Communications, 2022).
Counter-ions that a name gives are not always drawn. ± gives the standard deviation of the averaged measurements.

test system: E. coli TESEC Mtb DapB; experiment: growth (OD600 after 10 h); higher = more growth (less inhibition); conditions: arabinose induction (level): High; compound 0.1 mM; raw OD600 reference: median of DMSO wells […], cell-free background 0.041
Description: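 TESEC E. coli strains in which the native enzyme is deleted and replaced by arabinose-inducible Mtb Asd, DapB, CysH or TrpD, each grown in its selective medium. Strains were screened against the Prestwick library at 0.1 mM and 1% DMSO in 384-well format at low and high arabinose induction. Growth is read as OD600 after 10 h in triplicate.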

Q: Which growth does the source give for `Cc1c(NC(=O)c2cccnc2)c(=O)n(-c2ccccc2)n1C` [Nifenazone] here?
A: The growth was 0.192 ± 0.0073.

Q: Which growth does the source give for `NC[C@@H]1O[C@@H](O[C@H]2[C@H](O)[C@@H](O[C@H]3O[C@H](CO)[C@@H](O)[C@H](N)[C@H]3O)[C@H](N)C[C@@H]2N)[C@@H](O)[C@H](O)[C@H]1O` [Kanamycin A sulfate] here?
A: Its growth is 0.202 ± 0.0057.

Q: How did the growth turn out when `CCCNC(C)(C)COC(=O)c1ccccc1` [Meprylcaine hydrochloride] was run?
A: The growth was 0.182 ± 0.022.

Q: How did the growth turn out when `NC(=O)N1c2ccccc2CC(=O)c2ccccc21` [Oxcarbazepine] was run?
A: Its growth is 0.189 ± 0.0098.

Q: Which growth does the source give for `CCCc1nc(C)c2c(=O)nc(-c3cc(S(=O)(=O)N4CCN(CC)CC4)ccc3OCC)[nH]n12` [Vardenafil] here?
A: The growth was 0.151 ± 0.0082.

Q: Which growth does the source give for `CC(C)/N=c1\cc2n(-c3ccc(Cl)cc3)c3ccccc3nc-2cc1Nc1ccc(Cl)cc1` [Clofazimine] here?
A: Its growth is 0.248 ± 0.023.

Q: Which growth does the source give for `O=C(NCC1CCCCN1)c1cc(OCC(F)(F)F)ccc1OCC(F)(F)F` (stereo not given) [Flecainide acetate] here?
A: The growth was 0.178 ± 0.016.

Q: For `CC(C)NCC(O)COc1ccc(CCOCC2CC2)cc1` (stereo not given) [Betaxolol hydrochloride], which growth is on record?
A: Its growth is 0.235 ± 0.026.

Q: Which growth does the source give for `CC(=O)S[C@@H]1CC2=CC(=O)CC[C@]2(C)[C@H]2CC[C@@]3(C)[C@@H](CC[C@@]34CCC(=O)O4)[C@H]12` [Spironolactone] here?
A: The growth was 0.1363 ± 0.001.

Q: For `CO[C@@]1(NC(=O)CSCC#N)C(=O)N2C(C(=O)O)=C(CSc3nnnn3C)CS[C@@H]21` [Cefmetazole sodium salt], which growth is on record?
A: The growth was 0.0493 ± 0.0012.

Q: Which growth does the source give for `COc1ccc(-c2ccc3cc(C(=O)O)ccc3c2)cc1C12CC3CC(CC(C3)C1)C2` [Adapalene] here?
A: The growth was 0.193 ± 0.013.

Q: With `CC(C)N1CCN(c2ccc(OCC3COC(Cn4cncn4)(c4ccc(Cl)cc4Cl)O3)cc2)CC1` (stereo not given) [Terconazole] as the molecule, how does the growth read?
A: The growth was 0.198 ± 0.0065.

Q: How did the growth turn out when `CCn1cc(C(=O)O)c(=O)c2cc(F)c(N3CCNCC3)nc21` [Enoxacin] was run?
A: Its growth is 0.06527 ± 0.00061.

Q: For `CC(C)(C)NCC(O)COc1cccc2c1CCC(=O)N2` (stereo not given) [Carteolol hydrochloride], which growth is on record?
A: Its growth is 0.187 ± 0.0085.

Q: `N=C(NCCCCCCNC(=N)NC(=N)Nc1ccc(Cl)cc1)NC(=N)Nc1ccc(Cl)cc1` [Chlorhexidine] was tested. Which growth did it give?
A: The growth was 0.0506 ± 0.0011.

Q: For `Cn1nnc2c(C(N)=O)ncn2c1=O` [Temozolomide], which growth is on record?
A: Its growth is 0.194 ± 0.02.

Q: For `CCCCN(CCCC)CCC(O)c1cc2c(Cl)cc(Cl)cc2c2cc(C(F)(F)F)ccc12` (stereo not given) [Halofantrine hydrochloride], which growth is on record?
A: Its growth is 0.259 ± 0.018.

Q: Which growth does the source give for `CC(=O)O[C@]1(C(C)=O)CC[C@H]2[C@@H]3C=C(C)C4=CC(=O)CC[C@@H]4[C@H]3CC[C@@]21C` [Nomegestrol acetate] here?
A: The growth was 0.144 ± 0.014.

Q: For `CCCCC(=O)N(Cc1ccc(-c2ccccc2-c2nnn[nH]2)cc1)[C@H](C(=O)O)C(C)C` [Valsartan], which growth is on record?
A: Its growth is 0.211 ± 0.011.

Q: Which growth does the source give for `c1ccc2c(CC3=NCCN3)cccc2c1` [Naphazoline hydrochloride] here?
A: The growth was 0.184 ± 0.011.

same assay, conditions: arabinose induction (level): Low; compound 0.1 mM; raw OD600 reference: median of DMSO wells 0.227, cell-free background 0.041

Q: `Cc1c(NC(=O)c2cccnc2)c(=O)n(-c2ccccc2)n1C` [Nifenazone] was tested. Which growth did it give?
A: Its growth is 0.262 ± 0.065.

Q: With `NC[C@@H]1O[C@@H](O[C@H]2[C@H](O)[C@@H](O[C@H]3O[C@H](CO)[C@@H](O)[C@H](N)[C@H]3O)[C@H](N)C[C@@H]2N)[C@@H](O)[C@H](O)[C@H]1O` [Kanamycin A sulfate] as the molecule, how does the growth read?
A: The growth was 0.28 ± 0.056.

Q: With `CCCNC(C)(C)COC(=O)c1ccccc1` [Meprylcaine hydrochloride] as the molecule, how does the growth read?
A: The growth was 0.221 ± 0.0093.

Q: For `NC(=O)N1c2ccccc2CC(=O)c2ccccc21` [Oxcarbazepine], which growth is on record?
A: The growth was 0.201 ± 0.019.

Q: With `CCCc1nc(C)c2c(=O)nc(-c3cc(S(=O)(=O)N4CCN(CC)CC4)ccc3OCC)[nH]n12` [Vardenafil] as the molecule, how does the growth read?
A: The growth was 0.173 ± 0.018.

Q: `CC(C)/N=c1\cc2n(-c3ccc(Cl)cc3)c3ccccc3nc-2cc1Nc1ccc(Cl)cc1` [Clofazimine] was tested. Which growth did it give?
A: The growth was 0.261 ± 0.012.

Q: How did the growth turn out when `O=C(NCC1CCCCN1)c1cc(OCC(F)(F)F)ccc1OCC(F)(F)F` (stereo not given) [Flecainide acetate] was run?
A: The growth was 0.213 ± 0.019.

Q: With `CC(C)NCC(O)COc1ccc(CCOCC2CC2)cc1` (stereo not given) [Betaxolol hydrochloride] as the molecule, how does the growth read?
A: The growth was 0.246 ± 0.011.

Q: `CC(=O)S[C@@H]1CC2=CC(=O)CC[C@]2(C)[C@H]2CC[C@@]3(C)[C@@H](CC[C@@]34CCC(=O)O4)[C@H]12` [Spironolactone] was tested. Which growth did it give?
A: Its growth is 0.178 ± 0.018.

Q: With `CO[C@@]1(NC(=O)CSCC#N)C(=O)N2C(C(=O)O)=C(CSc3nnnn3C)CS[C@@H]21` [Cefmetazole sodium salt] as the molecule, how does the growth read?
A: The growth was 0.0513 ± 0.0023.

Q: How did the growth turn out when `COc1ccc(-c2ccc3cc(C(=O)O)ccc3c2)cc1C12CC3CC(CC(C3)C1)C2` [Adapalene] was run?
A: Its growth is 0.249 ± 0.028.

Q: `CC(C)N1CCN(c2ccc(OCC3COC(Cn4cncn4)(c4ccc(Cl)cc4Cl)O3)cc2)CC1` (stereo not given) [Terconazole] was tested. Which growth did it give?
A: The growth was 0.223 ± 0.011.

Q: How did the growth turn out when `CCn1cc(C(=O)O)c(=O)c2cc(F)c(N3CCNCC3)nc21` [Enoxacin] was run?
A: The growth was 0.061 ± 0.0086.

Q: For `CC(C)(C)NCC(O)COc1cccc2c1CCC(=O)N2` (stereo not given) [Carteolol hydrochloride], which growth is on record?
A: Its growth is 0.217 ± 0.022.

Q: For `N=C(NCCCCCCNC(=N)NC(=N)Nc1ccc(Cl)cc1)NC(=N)Nc1ccc(Cl)cc1` [Chlorhexidine], which growth is on record?
A: The growth was 0.0542 ± 0.0085.

Q: `Cn1nnc2c(C(N)=O)ncn2c1=O` [Temozolomide] was tested. Which growth did it give?
A: Its growth is 0.211 ± 0.0067.

Q: How did the growth turn out when `CCCCN(CCCC)CCC(O)c1cc2c(Cl)cc(Cl)cc2c2cc(C(F)(F)F)ccc12` (stereo not given) [Halofantrine hydrochloride] was run?
A: Its growth is 0.291 ± 0.037.

Q: Which growth does the source give for `CC(=O)O[C@]1(C(C)=O)CC[C@H]2[C@@H]3C=C(C)C4=CC(=O)CC[C@@H]4[C@H]3CC[C@@]21C` [Nomegestrol acetate] here?
A: Its growth is 0.129 ± 0.0045.

Q: With `CCCCC(=O)N(Cc1ccc(-c2ccccc2-c2nnn[nH]2)cc1)[C@H](C(=O)O)C(C)C` [Valsartan] as the molecule, how does the growth read?
A: The growth was 0.257 ± 0.03.

Q: Which growth does the source give for `c1ccc2c(CC3=NCCN3)cccc2c1` [Naphazoline hydrochloride] here?
A: The growth was 0.21 ± 0.016.
